# Records with an inconclusive call do not appear. Calls of active or inactive are those of the source. The calls were made as follows: active = hit-call score of the fitted dose curve at least 0.9, where 1 is the maximum; inconclusive = response in the unintended direction; inactive = score below 0.9.
# Target: Estrogen receptor (Homo sapiens) (UniProt P03372)
# Assay: ATG_ERa_TRANS: Attagene TRANS-FACTORIAL HepG2 Assay for human Estrogen Receptor alpha (ERa) (AID 2282970)
# Conditions: HepG2 Attagene TRANS ERa GAL4 reporter, mRNA
# Procedure: ATG_TRANS is a cell-based, multiplexed-readout assay that uses HepG2, a human liver cell line, with measurements taken at 24 hours after chemical dosing in a 24-well plate.ATG_ERa_TRANS is one of 30 assay component(s) measured or calculated from the ATG_TRANS assay. It is designed to make measurements of mRNA induction, a form of inducible reporter, as detected with fluorescence intensity signals by Reverse transcription polymerase chain reaction (RT-PCR) and Capillary electrophoresis technology.Data from the assay component ATG_ERa_TRANS was analyzed into 1 assay endpoint. This assay endpoint, ATG_ERa_TRANS, was analyzed in the positive analysis fitting direction relative to DMSO as the negative control and baseline of activity. Using a type of inducible reporter, measures of mRNA for gain-of-signal activity can be used to understand the reporter gene at the transcription factor-level as they relate to the gene ESR1. Furthermore, this assay endpoint can be referred to as a primary readout, because this assay has produced multiple assay endpoints where this one serves a reporter gene function. To generalize the intended target to other relatable targets, this assay endpoint is annotated to the nuclear receptor intended target family, where the subfamily is steroidal.
# Human liver HepG2 cells are transiently transfected with multiple reporter transcription units (MRTUs) in 6-well plates using FuGene 6 reagent (Roche; 3 ml FuGene/1 mg DNA). The MRTU constructs are regulated by a cis-regulating element (promoter). […] A major difference between the CIS and TRANS system is that in CIS activities of endogenous TFs are measured, whereas the TRANS assay evaluates changes in activities of exogenous, chimeric NR-Gal4 proteins. […] At the end of 24 hour incubation, total RNA was isolated using TriZol reagent (Invitrogen). The isolated RNA is then reverse-transcribed using oligo(dT) primer and Mo-MLV reverse transcriptase (Invitrogen) with DNAse I (Ambion) treatment for 30 min. The one-tenth of the produced cDNA was amplified by PCR using Taq DNA polymerase (Invitrogen) and two reporter sequence-specific primers. The PCR products were fluorescently labeled by primer extension with 6-arboxyfluorescein (6-FAM) 5'-labeled reporter sequence-specific primer (2 min at 95 C, 20 s at 68 C and 10 min at 72 C) and these products were digested with 5U of HpaI (New England Biolabs) for 2h at 37 C. […] The raw capillary electrophoresis data was processed using Attagraph software (Attagene).
# Chain of Estrogen receptor (Homo sapiens) (P03372 whole entry, looked up): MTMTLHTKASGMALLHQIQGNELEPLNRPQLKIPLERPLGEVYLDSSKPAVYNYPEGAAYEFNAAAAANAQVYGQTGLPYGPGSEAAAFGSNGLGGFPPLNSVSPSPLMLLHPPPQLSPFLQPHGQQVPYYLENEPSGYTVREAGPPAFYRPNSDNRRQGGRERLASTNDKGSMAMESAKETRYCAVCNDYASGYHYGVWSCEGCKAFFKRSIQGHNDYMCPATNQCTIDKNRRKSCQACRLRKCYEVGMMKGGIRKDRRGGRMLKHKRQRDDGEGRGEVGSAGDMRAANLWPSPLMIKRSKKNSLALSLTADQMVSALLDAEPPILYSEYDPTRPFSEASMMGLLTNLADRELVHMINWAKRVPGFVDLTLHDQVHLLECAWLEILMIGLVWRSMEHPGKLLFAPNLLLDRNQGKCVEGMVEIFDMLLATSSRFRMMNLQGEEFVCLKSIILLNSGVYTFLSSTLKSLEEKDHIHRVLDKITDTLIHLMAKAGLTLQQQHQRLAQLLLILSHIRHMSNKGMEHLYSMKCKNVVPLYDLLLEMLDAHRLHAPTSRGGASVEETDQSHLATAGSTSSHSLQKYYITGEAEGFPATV
SMILES,outcome,AC50
CC(C)NCC(O)COc1ccc(CC(N)=O)cc1 (configuration not stated),inactive,
CCCCC1(COC(=O)CCC(=O)O)C(=O)N(c2ccccc2)N(c2ccccc2)C1=O,inactive,
CCN(CCN)c1cccc(C)c1,inactive,
CCCC(=O)C(CC)Sc1ccoc1C (configuration not stated),,16 µM (active)
O=CN1CCOCC1,inactive,
CCCCCCCCCCCC(=O)OCC(O)CO (configuration not stated),inactive,
O=[N+]([O-])c1cccc(Cl)c1,inactive,
CC(C)(C)CC(C)(C)c1ccc(OCCOCC[N+](C)(C)Cc2ccccc2)cc1,inactive,
CC(C)(CO)[C@@H](O)C(=O)NCCC(=O)O,inactive,
Brc1ccc(Br)c(Br)c1,inactive,
Cc1[nH]c(=O)c(C#N)cc1-c1ccncc1,inactive,
Nc1c(Cl)cc(Cl)cc1[N+](=O)[O-],inactive,
O=C(Nc1ccc2c(O)c(N=Nc3ccc(N=Nc4ccc(S(=O)(=O)O)cc4)cc3)c(S(=O)(=O)O)cc2c1)c1ccccc1,inactive,
CN(c1nccc(=O)[nH]1)C1CCN(c2nc3ccccc3n2Cc2ccc(F)cc2)CC1,inactive,
COC(=O)C=C(C)CCC=C(C)C,inactive,
Nc1c(S(=O)(=O)O)cc(Br)c2c1C(=O)c1ccccc1C2=O,inactive,
CC(C)CCCCCCc1ccc(OCCOCCO)cc1,inactive,

# From PubChem BioAssay (EPA / NIEHS)
